BoNT F protease – blocks Botulinum neurotoxin F light chain protease | Multiplex microsphere protease cleavage assay, flow cytometry | inhibition, % at 10 µM | 360,000 compounds, 0.22% hits; in the data active = inhibition above about 35%, passing the limit was not always enough; inconclusive = no clear call, values can overlap the other calls; note: plate controls were buffer without enzyme for full effect and enzyme alone for no effect
Autofluor counter – flagged as autofluorescent in microsphere protease counterscreen; fluorescence intensity (concentration not given with the values); compound autofluorescence counterscreen, microsphere flow cytometry; active compounds read high; 360,000 compounds, 3.1% hits; in the data active = fluorescence intensity above about 16000; inconclusive = no clear call, values can overlap the other calls
Anthrax LF prot – blocks Bacillus anthracis lethal factor protease; multiplex microsphere protease cleavage assay, LF; inhibition, % at 10 µM; 360,000 compounds, 0.12% hits; note: plate controls were buffer without enzyme for full effect and enzyme alone for no effect
Vc quorum ag – induces V. cholerae light production without autoinducers; V. cholerae BH1578 lux reporter, luminescence, 6 h; activation, % at 18.7 µM; 350,000 compounds, 0.16% hits; AID 588436; in the data active = activation mostly above about 9.7%, no sharp cut-off; inconclusive = no clear call, values can overlap the other calls; inactive = mostly below about 3.7%
BJeLR lethal – kills HRASV12-expressing BJeLR cells; inhibition, % (concentration not given with the values); 300,000 compounds, 0.17% hits; BJeLR (HRASV12) viability, CellTiter-Glo ATP luminescence, 48 h; in the data active = inhibition above about 50%; inconclusive = no clear call, values can overlap the other calls
BoNT-A LC inh2 – inhibitors of Botulinum neurotoxin A light chain protease; multiplex microsphere protease substrate cleavage, flow cytometry; inhibition, % at 10 µM; 360,000 compounds, 0.17% hits; note: plate controls were buffer without enzyme for full effect and enzyme alone for no effect
* marks the source's active call; other numbers are inactive results; i = inactive; ? = inconclusive; / = not tested or not shown. Rows were chosen to be rich in hits. Some 3.7% of all compounds tested hit in one or more screens of this group. Cut-off read from the data, not from the text of the source, unless noted: active = inhibition above about 30%; inconclusive = no clear call, values can overlap the other calls; inactive = below that.

SMILES	BoNT F protease	Autofluor counter	Anthrax LF prot	Vc quorum ag	BJeLR lethal	BoNT-A LC inh2
Cc1cc(C)n2nc(SCC(=O)N3CCC4(CC3)OCCO4)nc2n1	1.9	19682*	-7.5	-0.4	3.5	1.9
COc1ccc(-c2ccc(CN3C(C(C)C)C(=O)N(Cc4cn(CCC5OCCO5)nn4)CCS3(=O)=O)cc2)cc1 (stereo not drawn)	-3.7	3023	-0.2	i	/	-0.2
COc1cccc(/C=C2\SC(=S)N(CCCC(=O)N(CCO)c3ccccc3)C2=O)c1	1.8	6168	-1.0	i	55.1*	1.4
CCOc1cc(C(=O)OCC(=O)Nc2cc(C)on2)cc(OCC)c1OCC	-6.2	22120*	2.7	i	-0.8	-5.3
O=C(Nc1cccc(C(F)(F)F)c1)C1CCCN1S(=O)(=O)c1cccc2cccnc12 (stereo not drawn)	-1.8	20787*	-0.6	-0.5	-8.6	?
COc1ccc(OC)c(/C=C2\NC(=O)NC2=O)c1	?	6990	130.7*	-0.5	0.0	22.8
COc1ccc([C@H]2C[C@H](O)[C@@H](n3cc(-c4ccc(F)cc4)nn3)CN2C(=O)c2cccs2)cc1	-1.6	3645	-7.9	-0.4	/	-0.3
COc1ccc(NCC(=O)Nc2ccccc2C#N)cc1Cl	4.7	21530*	-7.8	i	-5.9	2.3
CCOC(=O)c1ccc(N=C(c2ccccc2)c2c(O)n(C)c(=O)n(C)c2=O)cc1	?	3761	30.6*	i	4.1	-3.3
O=C(CN(Cc1ccco1)C(=O)c1ccc(F)cc1F)Nc1ccccc1C(F)(F)F	3.7	6714	-5.1	i	/	2.0
Cc1ccc(-n2c(=O)c3sccc3n(CC(=O)N3CCCC3)c2=O)cc1	0.8	9658	0.9	-0.5	7.7	-0.6
Cc1cc2nc(C3CCCCC3)c(Cc3ccccc3)n2c(C)c1Br	-7.0	5337	-1.6	/	/	0.3
Cc1cc(C(=O)OCC(=O)NC(C)(C)C)c2ccccc2n1	-2.5	16530*	0.5	-0.2	-5.5	?
O=C(Cn1cc(COc2ccc(Cl)c(Cl)c2)nn1)NS(=O)(=O)c1ccccc1OC(F)(F)F	-2.9	2821	-1.7	-0.4	/	-0.6
COC(=O)c1nc(-c2ccc3c(n2)C(=O)C(N)=C(OC)C3=O)c(N)c(-c2ccc(OC)c(OC)c2O)c1C	-15.5	3779	9.4	11.5	64.4*	-1.1
C/C(=N\NS(C)(=O)=O)c1ccccc1	1.5	9366	-4.7	16.7*	-2.8	0.4
O/N=C1\CCCc2oc3c(c21)CCCC3	2.4	19892*	-1.2	-1.3	-3.0	0.9
O=C(Cn1cnc2c(OCc3ccccc3)ncnc21)NCc1ccccn1	-17.7	3409	-0.9	-0.7	/	-1.2
CCOC(=O)CC(=O)Nc1ccccc1C(=O)O	1.7	2169	0.8	0.5	8.5	0.3
c1ccc(C(c2ccccc2)N2CCN(Cc3nnnn3C3CCCC3)CC2)cc1	-10.8	2789	0.4	-0.4	5.3	0.4
Cc1c(C(=O)N2CCOCC2)oc2c1C(=O)CC(C)(C)C2	-4.8	8234	2.9	i	-2.3	0.2
COc1ccc(C(CNC(=O)c2cc(C)oc2C)N2CCOCC2)cc1 (stereo not drawn)	6.2	16136*	0.7	-0.2	5.2	1.3
N/C(=N\OC(=O)c1ccc(Cl)c([N+](=O)[O-])c1)c1ccccc1	63.0*	3228	-11.2	-1.0	-2.5	4.6
Nc1nncn1C(=O)c1c(Cl)cccc1Cl	3.1	17890*	0.7	i	-4.6	4.8
COc1ccc(-c2cnc3c(NC(C)=O)cc(-c4ccc(C(=O)N5CCOCC5)cc4)cn23)cc1OC	-9.2	4212	-9.3	-0.5	/	-0.3
SMILES	BoNT F protease	Autofluor counter	Anthrax LF prot	Vc quorum ag	BJeLR lethal	BoNT-A LC inh2
CC(=C/c1ccco1)/C=N/NC(=O)Cc1cccn1C	-0.5	2308	-2.6	-0.2	-3.7	-0.2
CC(=O)c1cnc(N2CCCCC2)nc1C	3.8	21581*	-0.4	i	5.4	1.7
CSc1ccc(NC(=O)CC(C)=O)cc1	2.0	22536*	-1.7	1.7	-4.1	0.4
Cc1ccccc1OCC(=O)OCC(=O)NC1CCCC(C)C1C (stereo not drawn)	0.1	2939	-4.9	4.5	/	-0.2
CCOc1ccc(-c2nnc(SCc3nc4ccccc4[nH]3)n2N)cc1	-5.3	22829*	-0.3	3.0	1.3	-2.1
Cc1cc2n(c(=O)c1C#N)CCCN2c1ccccc1	-3.0	16496*	-0.2	-1.2	-0.7	-0.3
Cc1onc(-c2ccccc2Cl)c1C(=O)Nc1cccnc1	0.5	20230*	1.4	i	-14.4	1.2
CC(=O)N1CC2(CC(c3ccccc3C(F)(F)F)=NO2)CN1c1ccc(Cl)cc1 (stereo not drawn)	-7.0	3660	-7.1	-0.3	/	-0.3
O=C1C2C3c4ccccc4C(c4ccccc43)C2C(=O)N1/N=C/c1cccc(O)c1 (stereo not drawn)	-3.7	17348*	-2.8	-12.5	3.6	-1.8
C=CCOc1ccc(C2C(C(=O)c3cccs3)=C(O)C(=O)N2c2nnc(C)s2)cc1 (stereo not drawn)	169.7*	7000	1.0	-0.3	3.6	-1.1
COc1ccc(NC(=O)CNC(c2ccccc2)c2ccccc2)cc1Cl	-23.9	4121	4.0	-0.6	-2.3	-3.2
CNC(=O)C1=NCCCc2cc(OC)c(OC)cc21	-1.2	20275*	-0.2	i	-7.2	?
Cc1cc(C)nc(N2CCC(C(=O)Nc3cccc(C(F)(F)F)c3)CC2)n1	-1.4	17064*	0.4	i	6.6	-1.0
COc1ccc(N=C2S/C(=C\c3ccc(Cl)c([N+](=O)[O-])c3)C(=O)N2CCN(C)C)cc1	-13.2	3637	-9.3	-0.3	58.6*	-1.0
C=CCn1c(=NC(=O)c2cc(-c3cccs3)nc3ccccc23)sc2cc(S(N)(=O)=O)ccc21	5.1	2634	7.6	-1.6	1.7	17.5
CCNC(=O)CC1SC(=Nc2cccc(Cl)c2C)N(C)C1=O (stereo not drawn)	-0.9	16300*	-2.0	6.6	-0.8	0.6
CC(C)NC(=O)OCc1c(COC(=O)NC(C)C)c([N+](=O)[O-])n2c1CCC2	3.7	5237	2.0	/	/	-0.2
Cc1[nH]c2ccccc2c1/C=C(\C#N)C(=O)NCc1ccccc1	-25.0	11132	7.4	-0.6	-11.1	52.8*
COC(=O)C1CCC(=O)N1C(c1ccc(OC)cc1)c1cc(OC)c(OC)c(OC)c1 (stereo not drawn)	-6.0	3582	-9.2	i	/	-0.4
CCCCN1C(=O)c2ccc(C(=O)NCc3ccco3)cc2C1=O	2.8	5973	-5.9	i	-8.7	-0.5
COCCn1c(=S)[nH]c2cc(C(=O)N3CCc4ccccc43)ccc2c1=O	-4.8	24139*	-3.6	i	9.1	-4.0
COc1ccccc1Cc1c(-c2cccc(Br)c2)nc2c(C)cc(Br)cn12	3.1	6767	1.0	/	/	2.2
O=C(N/N=C/c1ccc([N+](=O)[O-])o1)c1cc2ccccc2o1	/	/	/	-0.7	67.6*	/
CCN(CC)CCCNC(=O)c1cc(-c2ccccc2)c(N2CCCCC2)s1	-14.4	3689	4.9	i	50.9*	0.8

Screening results as filed in PubChem BioAssay.
